Out of some 340,000 compounds screened, about 4,200 (1.2%) were called active. For the sample, actives were picked, then their nearest neighbours and some compounds at random. Values without a mark were called inactive.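 How the source made its calls: active means inhibition above the mean of all tested compounds plus 3 SD (cut at about 24% in these data); inactive means the rest.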

Experimental findings from PubChem BioAssay AID492953 (The Scripps Research Institute Molecular Screening Center, 2010) are described below.

The assay deals with Platelet-activating factor acetylhydrolase IB subunit alpha2 (Homo sapiens) (UniProt P68402). Kind of assay: PAFAH1B2 enzyme inhibitors, primary screen, biochemical, fluorescence polarization, human (AID 492953).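 Further: 0% = enzyme with DMSO and 100% = wells lacking PAFAH1B2.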 The note with it: recombinant PAFAH1B2, FP-rhodamine activity probe, at 3.39 µM, stronger effect = higher value.
Chain of Platelet-activating factor acetylhydrolase IB subunit alpha2 (Homo sapiens) (P68402 whole entry, looked up): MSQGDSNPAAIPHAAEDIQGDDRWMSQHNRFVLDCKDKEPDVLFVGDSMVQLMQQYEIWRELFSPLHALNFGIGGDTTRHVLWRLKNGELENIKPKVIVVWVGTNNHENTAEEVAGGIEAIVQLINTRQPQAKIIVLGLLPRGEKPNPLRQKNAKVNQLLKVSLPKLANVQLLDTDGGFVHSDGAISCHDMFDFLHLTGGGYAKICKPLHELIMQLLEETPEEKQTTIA
Consider `CC(C)C(=O)Nc1cccc(NC(=S)NC(=O)C(c2ccccc2)c2ccccc2)c1`, for which the inhibition was -2.74%.

With `COc1ccc(CCNS(=O)(=O)c2cccc([N+](=O)[O-])c2)cc1`, the inhibition was 13.1%. Turning to `COc1ccc(-c2cn(-c3ccc(C)cc3)c(=O)n2CC(=O)Nc2ccc(OC)c(OC)c2)cc1`, the inhibition was 2.69%. `O=C(O)c1ccc(-n2cccc2)cc1O`: the inhibition was 4.37%. With `C=CC[C@@H](CC(=O)N[C@H](CO)Cc1ccccc1)C(=O)N[C@H](C)COC(=O)[C@@H](CC=C)Cc1ccc(F)cc1`, the inhibition was 26.8% (active).

On to `Cc1ccc(NS(=O)(=O)c2ccc3c(c2)n(C)c(=O)c(=O)n3C)c(C)c1`, for which the inhibition is 0.65%.

For `COc1ccc(C(=O)Nc2cccc(/C=C(/CCC(=O)O)c3nc4ccccc4s3)c2)cc1`, the inhibition is -1.28%. In the case of `CCOc1ccc(/C(O)=C2/C(=O)C(=O)N(Cc3cccnc3)C2c2ccc(N(C)C)cc2)c(C)c1` (stereo unspecified) it was -1.88%; in that of `NC(=O)NCCCC(=O)O`, 4.24%. Turning to `COCCNC(=O)NC(=O)COC(=O)C1(c2ccc(Cl)cc2)CC1`, the inhibition is 26.9% (active). For the compound `CC(C)Cn1cnc2c(SCc3ccc(Cl)cc3)nc(N)nc21`, the inhibition is 7.46%. `CCC(C)N1C(=S)SC(C)(C)C1N(O)C(=O)NC1CCCCC1` (stereo unspecified): the inhibition is 5.19%. In the case of `CCCCC1S/C(=N/N=C/c2cccs2)NC1=O` (stereo unspecified) it was 8.36%; in that of `CC1CC(C)CN(S(=O)(=O)c2cccc(C(=O)N3C(=O)c4cccc(N)c4C3=O)c2)C1` (stereo unspecified), 39.9% (active). On to `Cc1cccc(NS(=O)(=O)c2ccc(C)c(C(=O)NCC(c3ccccc3)N(C)C)c2)c1` (stereo unspecified), for which the inhibition was 6.63%. Regarding `O=c1[nH]c(/C=C/c2cccc(Br)c2)nc2ccccc12`, the inhibition is 1.93%. In the case of `Cn1c(Cn2nnc3ccccc32)nnc1SCC(=O)c1ccccc1F` it was 4.6%.

For `O=C(NCc1ccc2c(c1)OCO2)c1c(O)nc2sccn2c1=O`, the inhibition is 5.79%.

For the compound `O=C(CCC(=O)N1CCN(S(=O)(=O)c2ccc(Cl)cc2)CC1)NCc1cccc(C(F)(F)F)c1`, the inhibition is 26.5% (active).

For the compound `CCCCCCSc1nsc(N)n1`, the inhibition was 3.17%. The result for `O=C(CN1C(=O)CSC1=O)N1CCCC(Nc2ccc(F)cc2)C1` (stereo unspecified) reads -1.15%. With `O=C(Nc1ccccc1)O/N=C1/CCCc2occc21`, the inhibition is 5.12%. For `Cc1ccc(NC(=S)NCc2ccccc2Cl)c(C)c1`, the inhibition is -2.26%. Take `CCn1c(SCC(=O)NC2CC2)nnc1-c1ccccn1`: the inhibition was 8.43%. In the case of `O=C(NCCc1c[nH]c2ccccc12)c1cc2ccccc2oc1=O`, the inhibition is 6.1%. On to `Nc1cc(OC(=O)c2ccccc2Br)nn1S(=O)(=O)c1ccccc1`, for which the inhibition is -1.3%.

Turning to `CN(C)c1nc(N)nc(CSc2nnnn2-c2cccc3ccccc23)n1`, the inhibition was 1.2%. For `CCCCN(CC)CCCNC(=O)c1ccc(CSc2nc3ccncc3[nH]2)cc1`, the inhibition is -2.43%.

Turning to `Cc1cc(F)ccc1S(=O)(=O)Nc1ncnc2scc(-c3ccc(F)cc3)c12`, the inhibition was 36.1% (active).

Consider `CCCCC(=O)NNC(=S)NC(=O)C(c1ccccc1)c1ccccc1`, for which the inhibition was 27.4% (active).

Turning to `O=C(CCNC(=O)C1CCN(S(=O)(=O)c2ccccc2)CC1)NC1CC1`, the inhibition was 1.71%. For the compound `CCN(CC)CCn1c2ccc(Cl)cc2c2nc(C)sc21`, the inhibition was -5.01%. `O=C1CCN(C(=S)NCCc2ccccc2)CC1`: the inhibition is 1.71%. As for `COc1ccc(OCC(=O)NCCS(=O)(=O)N2CCN(c3ccc(F)cc3)CC2)cc1`, the inhibition was -1.87%.

As to `Cc1ccc(COc2ccc(/C=N/NC(=O)CN3CCCCC3)cc2)cc1`, the inhibition is 25.1% (active).

Turning to `Cc1c(C)c2c(OCC(=O)NCCCO)cc3c(c2oc1=O)CCC(C)(C)O3`, the inhibition was 9.23%. On to `O=C(O)c1cc(S(=O)(=O)N(Cc2ccccc2)c2ccccc2)ccc1Cl`, for which the inhibition was 18.7%.

As for `CCN(CC(=O)Nc1c(F)cccc1F)C(=O)c1ccc(-c2ccccc2)cc1`, the inhibition is 3.05%. On to `CCCC(O)(c1ccccc1)C(c1ccccc1)c1ccccn1` (stereo unspecified), for which the inhibition was 0.64%. On to `CC(C)(C)NC(=O)c1cccc(NC(=O)Cc2ccc(Br)cc2)c1`, for which the inhibition is 28.1% (active).

In the case of `O=C(CCC(=O)c1ccccc1)NCc1cccc(C(F)(F)F)c1`, the inhibition is 2.04%. With `Nc1cccnc1Sc1ccccc1`, the inhibition was 4.02%. For `O=C(O)CC/C(=C\c1cc2c(cc1Br)OCO2)c1nc2ccccc2s1`, the inhibition was 27.5% (active). Take `O=C(NCc1cccc(Cl)c1)C1=CC=CN2CCS(=O)(=O)N=C12`: the inhibition is 6%. The result for `CC1CN(Cc2ccco2)C(=S)N(c2ccccc2)C1=O` (stereo unspecified) reads 5.61%. Regarding `O=C(OC12CC3CC(CC(C3)C1)C2)c1ccc(NCc2cc(O)ccc2O)cc1`, the inhibition is 3.5%. Turning to `Cn1c(=O)oc2cc(S(=O)(=O)NCCC(=O)NCc3ccccc3Cl)ccc21`, the inhibition is -3.01%. Regarding `Cc1ccc(S(=O)(=O)N2CCN(S(=O)(=O)N3CCOCC3)CC2)cc1`, the inhibition is 2.69%.

`COc1ccc(C)cc1NC(=S)Nc1ccccc1SC`: the inhibition was 9.46%. Regarding `Nc1cc(N)nc(SCc2ccc(Cl)cc2)n1`, the inhibition is 24.1%.

`O=C(NC1CCC(O)CC1)c1ccc(S(=O)(=O)NCc2ccco2)cc1` (stereo unspecified): the inhibition was 4.89%. The result for `O=C(O)c1[nH]c2ccccc2c1C(c1cccc(O)c1)c1c(C(=O)O)[nH]c2ccccc12` reads 94.6% (active). Turning to `CCc1cccc(CC)c1NC(=O)COc1ccccc1C(=O)c1cc(C#N)c(=O)n(C2CCCCC2)c1`, the inhibition is 2.15%. The result for `COCC1CCCN(Cc2cn[nH]c2-c2cc3ccccc3o2)C1` (stereo unspecified) reads -0.69%; that for `O=C(Cc1cccs1)N(CC1CCCO1)C1(C(=O)NC2CCCCC2)CCCCC1` (stereo unspecified), 2.99%. As to `O=C(O)c1cc(S(=O)(=O)N(Cc2ccccc2)c2cccc(C(F)(F)F)c2)ccc1Cl`, the inhibition was 28.5% (active).

A word on the inhibition: it is the drop in the measured response relative to a control, in per cent.
